Screens deposited in PubChem BioAssay by several laboratories.
HSV augment: increases HSV replication in cells. maximum fold increase. 220,000 compounds, 0.005% hits. HSV replication augmentation in cells, fold increase. AID 1956; in the data active = maximum fold increase above about 1.5; inconclusive = no clear call, values can overlap the other calls; tested in PC3 cells
PGE2 EP2 inh: EP2 receptor (human) inhibition; inhibition, % at 25 µM; P43116; C6 glioma cells expressing human EP2, cAMP TR-FRET; cells stimulated with saturating PGE2; 260,000 compounds, 0.52% hits;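 active = percent inhibition above 40 after rounding to a whole number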;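 also: rat C6 glioma host cells with rolipram phosphodiesterase inhibitor present; the protocol text gives 20 µM as final concentration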
Target sequence (P43116 whole entry, looked up): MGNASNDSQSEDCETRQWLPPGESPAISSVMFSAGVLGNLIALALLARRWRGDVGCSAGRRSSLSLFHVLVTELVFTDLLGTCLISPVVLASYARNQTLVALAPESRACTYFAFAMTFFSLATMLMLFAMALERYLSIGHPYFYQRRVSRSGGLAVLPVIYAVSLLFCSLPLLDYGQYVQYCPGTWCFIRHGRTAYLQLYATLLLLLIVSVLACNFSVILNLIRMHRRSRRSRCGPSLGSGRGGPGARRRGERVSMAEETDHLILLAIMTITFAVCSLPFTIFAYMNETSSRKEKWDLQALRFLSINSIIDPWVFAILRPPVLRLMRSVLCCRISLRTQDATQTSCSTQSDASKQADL
EP2 mod: modulates human prostaglandin E2 receptor EP2 signaling | EP2-expressing cells, cAMP HTRF FRET, PGE2 co-stimulation | AID 940 | induction, % at 25 µM | 260,000 compounds, 0.83% hits;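 active = compounds whose cAMP rise, as percent of the full-agonist control response, exceeds 60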;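 also: rat C6 glioma line stably carrying human EP2 under a CMV promoter; the protocol text gives 20 µM as final concentration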
Wee1 stabilizer: blocks degradation of human Wee1 kinase; 220,000 compounds, 1.2% hits; P30291; HeLa Luc-Wee1K328M stability, luciferase luminescence; 100% = proteasome inhibitor MG132 effect; reporter increase, % at 5 µM; AID 1321;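 active = activation above the mean of all tested compounds plus 3 SD, set per screening run, cut at about 8.8% in these data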;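 also: cells exposed to compound for 20 h before luminescence read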
p47phox inh: blocks human p47phox regulatory protein of NADPH oxidases | p47phox/p22phox peptide binding, fluorescence polarization, 2 h | P14598 | inhibition, % at 24.7 µM | 220,000 compounds, 0.53% hits;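 active = inhibition above about 30%, limit read from the data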
Furin inh: human furin inhibition. 220,000 compounds, 0.061% hits. inhibition, % at 20 µM or 30 µM. purified furin, fluorogenic substrate cleavage. P09958; in the data active = inhibition above about 25%
EP2 confirm: human EP2 receptor cAMP induction, negative in counter-screens; calls only at 20 µM (by protocol); shares compounds with EP2 mod; C6 glioma EP2 cells, cAMP HTRF induction; plus low (about EC15) PGE2 agonist; 1,300 compounds, 47% hits;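 active = cAMP induction above 50% in the main assay while under 30% in all four parallel counter assays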;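 also: rat C6 glioma cells stably expressing human EP2 receptor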
Wee1 stab conf: confirmation of human Wee1 degradation inhibitors | 1,100 compounds, 4% hits | activation, % at 5 µM | HeLa Luc-Wee1K328M degradation, luminescence; vehicle 0%, proteasome-blocked wells 100% | shares compounds with Wee1 stabilizer; in the data active = activation above about 8.9%
Hits are given with their value; . = inactive; ? = inconclusive; / = no result shown; + = active, no number. Sampled rows, rich in hits. Any-hit rate of the full collection: about 2.8%.

SMILES	HSV augment	PGE2 EP2 inh	EP2 mod	Wee1 stabilizer	p47phox inh	Furin inh	Wee1 stab conf	others
O=S(=O)(c1ccc(Oc2ncnc3scc(-c4ccccc4)c23)cc1)N1CCOCC1	.	.	.	19	.	.	.
COC(=O)C(Cc1c[nH]c2ccccc12)NC(C)=O (centres undefined)	.	.	.	11	.	.	.
CCN1CCN(c2nc(Nc3ccc(OC)cc3)nc(N)c2[N+](=O)[O-])CC1	.	.	.	12	.	.	.
CC(C)OC(=O)c1c(NC(=O)c2ccco2)sc2c1CCCCC2	.	.	.	.	.	.	/	EP2 confirm=.
O=C(Nc1ccccc1)C1=C[C@H](c2ccc(Br)cc2)C[C@H](OCc2ccc(CO)cc2)O1	.	.	.	11	.	.	.
O=C(Nc1sc2c(c1C(=O)O)CCCC2)c1cccs1	.	.	.	.	.	.	/
CCOP(=O)(OCC)c1nc(-c2cccc3ccccc23)oc1NCCc1ccc(OC)cc1	.	.	.	.	.	.	/	EP2 confirm=.
CC1=NCCN1CCNC(=O)Nc1ccc(C(C)(C)C)cc1	.	.	.	15	.	.	.
CC(C)N(C(=O)CN1CCC(n2nc(-c3cccs3)ccc2=O)CC1)C(C)C	/	/	.	/	/	/	/
Cc1cc(C)c2c(N)c(C(=O)C(C)(C)C)sc2n1	.	.	.	13	.	.	.
CC(=O)NC1=NN(C(C)=O)C(c2ccc(C(C)C)cc2)S1 (centres undefined)	.	.	.	24	.	.	.
Cc1ccc(Cl)cc1-n1c(=O)cc(N2CCN(C(=O)c3ccco3)CC2)[nH]c1=O	.	.	.	14	.	.	.
Cc1ccc(NC(=S)N2CCCC(O)C2)cc1 (centres undefined)	.	.	.	14	.	.	.
C(=C\c1ccco1)/c1nc2ccccc2[nH]1	?	.	.	14	.	.	.
CC(=O)c1c(COC(=O)c2ccc(C)cc2)nc2ccccc2[n+]1[O-]	.	.	.	16	.	.	.
COc1nc(-c2ccc(Cl)cc2)ccc1-c1noc(-c2cccnc2)n1	/	.	.	/	/	/	/
CC1(C)Nc2ccccc2C(=O)N1NS(=O)(=O)c1ccccc1	.	.	.	11	.	.	.
COC(=O)c1ccc(NC(=S)N(CCC#N)CC2CCCO2)cc1 (centres undefined)	/	.	.	/	/	/	/
O=c1cc(Nc2ccc3c(c2)OCCO3)[nH]c(=O)n1C1CCCCC1	.	.	.	11	.	.	11
CCc1cc(N2CCCC(O)C2)n2nc3nc(C)cc(C)c3c2n1 (centres undefined)	/	/	.	/	/	/	/
CN(C)C(CNc1ncnc2sc3c(c12)CCCCC3)c1ccco1 (centres undefined)	.	.	.	34	.	.	.
Cc1nc2ccc(-c3nc4ccccc4o3)cc2[nH]1	.	.	.	.	.	.	/
O=C(CSc1nnc(-c2ccncc2)n1Cc1ccco1)c1ccc(Cl)cc1	.	.	.	.	.	.	/
COCCNc1c(-c2cc3ccc(C)c(C)c3[nH]c2=O)nc2ccccn12	.	.	.	13	.	.	.
COC(=O)c1c(NC(=O)C2CCCCC2)sc(C(=O)Nc2ccccc2)c1C	/	.	.	/	/	/	/
SMILES	HSV augment	PGE2 EP2 inh	EP2 mod	Wee1 stabilizer	p47phox inh	Furin inh	Wee1 stab conf	others
Cc1ccc(C(=O)C2CCN(CC(=O)NCc3ccco3)CC2)cc1	/	.	.	/	/	/	/
O=c1c(Cc2c(F)cccc2Cl)c(O)ccn1CC1CCCO1 (centres undefined)	.	.	.	12	.	.	.
COc1ccc(-c2nc(C#N)c(N3CCCCCC3)o2)cc1	.	.	.	.	.	.	/
COCCOC(=O)c1c(C)oc2ccc(OCc3ccccc3)cc12	.	.	65	14	.	.	.	EP2 confirm=.
COC(=O)c1ccc(COc2ccccc2/C=C(\C#N)C(=O)Nc2ccccc2C)cc1	.	.	.	20	.	.	.
O=[N+]([O-])c1ccccc1/C=N/n1c(C(F)(F)F)n[nH]c1=S	.	.	.	12	.	.	.
COc1ccccc1OCc1nnc(SCC(=O)Nc2ccc(C)c(Cl)c2)n1C	/	.	.	/	/	/	/
O=C(NCc1ccc(F)cc1)c1ccccc1OCc1ccccc1	.	.	81	20	.	.	.	EP2 confirm=+
COC(=O)C1=COC(C)C2CN3CCc4c([nH]c5ccccc45)C3CC12 (centres undefined)	?	.	.	.	.	.	/
O=C(O)c1cccc(NC(=S)NC(=O)c2ccc(-c3ccccc3)cc2)c1	.	.	.	.	.	.	/
Cc1ccc2c(c1)nnn2C1CCN(C(=O)c2ccccc2)CC1	/	.	.	/	/	/	/
Nc1ccc(-c2nn3cnnc3s2)cc1	/	.	.	/	/	/	/
COc1ccc(C(=O)Nc2nc(C)c(C(=O)Nc3ccc(Br)cc3)s2)cc1	/	.	.	/	/	/	/
O=c1[nH]ncc2c3ccccc3n(Cc3cccc(Cl)c3)c12	.	.	.	.	.	.	/	EP2 confirm=.
Cc1nnc(SCC(=O)NC2CCCCC2)n1C1CCCCC1	.	.	.	.	.	.	/	EP2 confirm=.
COc1cc(C2Nc3cc(Cl)c(S(N)(=O)=O)cc3S(=O)(=O)N2)cc(OC)c1OC (centres undefined)	.	.	.	12	.	.	.
COc1ccc(OC)c2sc(N3CCN(c4ccccc4)CC3)nc12	.	.	/	22	/	.	.
O=c1oc2ccc3ccccc3c2cc1-c1nnc(-c2ccccc2)o1	.	.	.	.	.	.	/
O=C(CN(CCc1ccccc1)C(=O)c1ccc(CN2CCCCC2)o1)NC1CCCC1	/	.	.	/	/	/	/
CC(C)(C)c1cc(CN(CCO)CCO)c(O)c(C(C)(C)C)c1	.	.	.	.	.	.	/
Cc1ccc(C)c(/C(O)=C2/C(=O)C(=O)N(CCN3CCOCC3)C2c2cccs2)c1 (centres undefined)	/	.	.	/	/	/	/
CCOP(=O)(OCC)c1nc(-c2ccc(Cl)cc2Cl)oc1N1CCCCC1	.	.	.	.	.	.	/	EP2 confirm=.
Cc1ccc(C2OC3=C(C(=O)CC(C)(C)C3)C(N)=C2C#N)o1 (centres undefined)	.	.	.	15	.	.	.
COc1cc(CNCCCCO)ccc1OCc1ccccc1F	.	.	.	12	.	.	.
Cc1nc2ccccc2n1CCN1CCOCC1	.	.	.	12	.	.	.
COC(=O)CSc1nc2cc(OC)c(OC)cc2cc1C#N	/	.	.	/	/	/	/
C=CCNC(=S)NNc1nc(Nc2ccccc2)nc(N2CCCCC2)n1	.	.	74	11	.	.	.	EP2 confirm=.
Cc1ccc(NC(=O)COC(=O)CNC(=O)c2ccc(Br)cc2)c(C)c1	.	.	.	14	.	.	.
COc1cc(OC)cc(C(=O)N2CCN(C(=O)c3ccccc3)CC2)c1	/	.	.	/	/	/	/
